The source of these data is PubChem BioAssay (EPA / NIEHS).

Records with an inconclusive call do not appear. Activity calls are given as the source filed them. The calls were made as follows: active = hit-call score of the fitted dose curve at least 0.9, where 1 is the maximum; inconclusive = response in the unintended direction; inactive = score below 0.9.

The experiment can be described thus: Tanguay_ZF_120hpf_YSE_legacy: (Legacy) Oregon State University Tanguay Lab 120 Hour Post-fertilization zebrafish Assay for Yolk Sac Edema (AID 2283634).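 As to AC50: actives raise the incidence of yolk sac edema above the DMSO baseline.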 As to the method: Tanguay_ZF_120hpf_legacy is a whole embryo, multiplexed endpoint assay using zebrafish larvae exposed for 120 hours post fertilization on a 96-well plate.Tanguay_ZF_120hpf_YSE_legacy is one of one assay component(s) measured or calculated from the Tanguay_ZF_120hpf_legacy assay. It is designed to make measurements of zebrafish development as detected with brightfield microscopy of developing zebrafish embryos.Data from the assay component Tanguay_ZF_120hpf_YSE_legacy was analyzed into 1 assay endpoints. This assay endpoint, Tanguay_ZF_120hpf_YSE_legacy, was analyzed in the positive analysis fitting direction relative to DMSO as the negative control and baseline of activity. Using a type of morphology reporter, gain-of-signal activity can be used to understand changes in developmentals as they relate to the whole embryo. To generalize the intended target to other relatable targets, this assay endpoint is annotated to the zebrafish development intended target family, where the subfamily is extra-embryonic membrane development.
Zebrafish husbandry: Tropical 5D wild-type adult zebrafish were housed in at an approximate density of 1000 per 100 gallon tank at the Sinnhuber Aquatic Research Laboratory, Oregon State University, Corvallis, OR. Each tank was kept at standard laboratory conditions of 28C on a 14-h light/10-h dark photoperiod in fish water consisting of reverse osmosis water supplemented with a commercially available salt (Instant Ocean). Spawning funnels were placed into the tanks the night prior, and embryos were collected and staged. To increase bioavailability, the chorion was enzymatically removed using pronase (63.6mg/ml, >/= 3.5U/mg, Sigma-Aldrich: P5147) at 4 hours post fertilization (hpf) using a custom automated dechorionator.Chemical exposures: Six hpf dechorionated embryos were placed 1 embryo per well in a 96-well plate prefilled with 90 ul of EM using automated embryo placement systems (AEPS). Ten microliters of each row of dilution plate 2 was added to 2 exposure plates. The final DMSO concentration used was 0.64% (vol/vol). Thirty-two embryos were also exposed to 5uM trimethyltin chloride (positive control). Plates were sealed to prevent evaporation and foil covered to reduce light exposure and kept in a 28C incubator. Embryos were statically exposed until 120 hpf. At 24 hpf, embryos were assessed for photomotor response using a custom photomotor response analysis tool (PRAT) and for developmental toxicity endpoints (MO24: mortality at 24 hpf, DP: developmental progression, SM: spontaneous movement, and NC: notochord distortion). At 120 hpf, locomotor activity was measured using Viewpoint Zebralab and assessed for 18 endpoints. Zebrafish acquisition and analysis program (ZAAP), a custom program designed to inventory, acquire, and manage zebrafish data, was used to collect developmental endpoints as either present or absent (i.e., binary responses were recorded). If mortality occurred for an embryo (at either 24 or 120 hpf), the non-mortality endpoints were not measured.
For orientation: AC50 means the concentration at which the activity in the assay is half-maximal. `Cc1c(-c2cccnc2)c2ccccc2n1CCCCC(=O)O`: the concentration at half-maximal activity (AC50) was 51.2 µM (active).

`CC(C)=CCCC(C)=CC=O`: the compound was called inactive.

For `CC[C@H]1CC[C@H](NCc2cc3c(cc2OC)[C@H]2C[C@H]2C(=O)N3C)[C@H](c2ccccc2)N1`, the compound was called inactive.

Take `CC(=O)OC[C@H]1O[C@@](COC(C)=O)(O[C@H]2O[C@H](COC(C)=O)[C@@H](OC(C)=O)[C@H](OC(C)=O)[C@H]2OC(C)=O)[C@@H](OC(C)=O)[C@@H]1OC(C)=O`: the result was inactive. Regarding `COc1ccc(-n2nc(C(F)F)cc2-c2ccc(S(C)=O)cc2)cc1` (stereo not given), the AC50 is 24.8 µM (active). For the compound `CCCCCCCCCCCCCCCO`, the call was inactive. For `O=C1CCC(N2C(=O)c3ccccc3C2=O)C(=O)N1` (stereo not given), the call was inactive.

For `NC(=O)NO`, the outcome was inactive. On the same count and under the same terms, with `CCCN(C1CCN(C(=O)C2CCNCC2)CC1)[C@@H]1CCc2ccc(OC)cc2C1` the entry was “inactive”; with `Cc1ccc(C)c(O)c1`, “inactive”; with `CCCCCCc1ccc(O)cc1O`, “inactive”. As for `CC(C)CCO`, the outcome was inactive. As for `CC(C)c1cccc(C(C)C)c1N1C(=O)c2ccc(O)cc2C1=O`, the result was inactive. Still for that read-out and setting: with `CCN(C(=O)c1cc(C)cc(OC[C@H](C)Nc2ccncc2)c1)C(C)C` the entry was “inactive”; with `COC(=O)CC(=O)OC`, “inactive”; with `O=C(OC[C@H]1O[C@@H](OC(=O)c2cc(O)c(O)c(OC(=O)c3cc(O)c(O)c(O)c3)c2)[C@H](OC(=O)c2cc(O)c(O)c(OC(=O)c3cc(O)c(O)c(O)c3)c2)[C@@H](OC(=O)c2cc(O)c(O)c(OC(=O)c3cc(O)c(O)c(O)c3)c2)[C@@H]1OC(=O)c1cc(O)c(O)c(OC(=O)c2cc(O)c(O)c(O)c2)c1)c1cc(O)c(O)c(OC(=O)c2cc(O)c(O)c(O)c2)c1`, “inactive”. On the same count and under the same terms, with `O=C1OC(=O)C2C3C=CC(C3)C12` (stereo not given) the entry was “inactive”; with `CCCCCCCCO`, “inactive”. On the same count and under the same terms, with `CC/C(=C\C(=N/O)C(N)=O)C(C)[N+](=O)[O-]` (stereo not given) the entry was “inactive”; with `O=C(CCCCCCCCc1cccnc1)N1CCC(C=C(c2ccccc2)c2ccccc2)CC1`, “inactive”; with `O=C(O)c1cccc(Oc2ccccc2)c1`, “inactive”. In the case of `C=CC(=C)CCC=C(C)C`, the outcome was inactive.

As to `COC(=O)c1c(Cl)c(Cl)c(C(=O)OC)c(Cl)c1Cl`, the result was inactive. On to `CNCc1ccc(NC(=O)c2c[nH]c3c2C(=O)CCC3)cc1`, for which the outcome was inactive. Still for that read-out and setting: with `CCOCCO` the entry was “inactive”. The same measure, in the same setting: with `Cn1c(=O)c2c(ncn2C)n(C)c1=O` the entry was “inactive”; with `CCc1cc(SCc2sc(-c3ccc(C(F)(F)F)cc3)nc2CN2CCN(c3ccc(OC)cc3)CC2)ccc1OCC(=O)O`, “inactive”. For the compound `COc1cccc(-c2ccc(/C=C\CN3CCCCCC3)cc2Cl)c1`, the outcome was inactive.

Regarding `COCCOCCOCCOC`, the compound was classed as inactive. Still for that read-out and setting: with `CCOC(=O)CC(CC(=O)OCC)(OC(C)=O)C(=O)OCC` the entry was “inactive”; with `CC(=O)OCCC(C)C`, “inactive”; with `O=C(O)CC(O)C(=O)O` (stereo not given), “inactive”. On to `Oc1ccc2c(c1)-c1ccccc1C2`, for which the AC50 is 37.6 µM (active). As to `O=C(O)c1cc(N=Nc2ccc(S(=O)(=O)Nc3ccccn3)cc2)ccc1O`, the outcome was inactive. The same measure, in the same setting: with `CC(O)CN(CCN(CC(C)O)CC(C)O)CC(C)O` (stereo not given) the entry was “inactive”. For the compound `O=c1n(CC2CO2)c(=O)n(CC2CO2)c(=O)n1CC1CO1` (stereo not given), the result was inactive.

With `CC(C)CC(C)(O)C#CC(C)(O)CC(C)C` (stereo not given), the outcome was inactive.

As to `C1N2CN3CN1CN(C2)C3`, the call was inactive. As for `CC(C)=CCC/C(C)=C\CO`, the outcome was inactive.

As to `O=P(OC(CCl)CCl)(OC(CCl)CCl)OC(CCl)CCl`, the AC50 is 25.4 µM (active).
